Test results published in PubChem BioAssay (NCI).
The panel holds about 83,000 compounds, 20% with a hit somewhere; the sample as a whole holds those more often.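 Plates (96-well) were seeded with cells, treated with compound at one concentration, and incubated for 48 hours before percent growth was determined.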 A number with no mark means an inactive call. Activity calls are given as the source filed them. How the source made its calls: active means growth percent below 10; inactive means the rest.

Legend:
Experiment in all cases: NCI-60 one-dose screen, 48 h (100 = growth as untreated, 0 = no growth, -100 = all killed)
Details in all cases: 10 µM unless noted
SK-MEL-2 melanoma = system: SK-MEL-2 melanoma
SN12C renal = system: SN12C renal
UO-31 renal = system: UO-31 renal
TK-10 renal = system: TK-10 renal
ACHN renal = system: ACHN renal
CAKI-1 renal = system: CAKI-1 renal
A498 renal = system: A498 renal
CCRF-CEM leukemia = system: CCRF-CEM leukemia
MOLT-4 leukemia = system: MOLT-4 leukemia
EKVX NSCLC = system: EKVX NSCLC

COc1cc(C2CC(=O)Nc3c2cnn3Cc2ccco2)cc2c1OCCO2 (stereo not drawn)
growth (SK-MEL-2 melanoma): 86.8%
growth (SN12C renal): 91.3%
growth (UO-31 renal): 97%
growth (TK-10 renal): 102%
growth (ACHN renal): 93.1%
growth (CAKI-1 renal): 96.9%
growth (A498 renal): 64.3%
growth (CCRF-CEM leukemia): 111%
growth (MOLT-4 leukemia): 65.6%

O=C(O)c1cccnc1Br
growth (SK-MEL-2 melanoma): 99.6%
growth (EKVX NSCLC): 107%
growth (UO-31 renal): 73.5%
growth (TK-10 renal): 113%
growth (ACHN renal): 99.6%
growth (CAKI-1 renal): 94.1%
growth (A498 renal): 104%
growth (CCRF-CEM leukemia): 121%
growth (MOLT-4 leukemia): 103%

CC(=O)C1=C(O)C=C2Oc3c(C(=O)/C=C/c4cc(C(F)(F)F)cc(C(F)(F)F)c4)c(O)c(C)c(O)c3[C@]2(C)C1=O
growth (SK-MEL-2 melanoma): -49.7% (active)
growth (SN12C renal): -34.1% (active)
growth (UO-31 renal): -31.4% (active)
growth (TK-10 renal): -32.5% (active)
growth (ACHN renal): -75.7% (active)
growth (CAKI-1 renal): 5.35% (active)
growth (A498 renal): -87.7% (active)
growth (CCRF-CEM leukemia): -18.1% (active)
growth (MOLT-4 leukemia): -14.1% (active)

C=CC[N+]1(CCO)CCN=C1CCCCCCCCCCCCC (stereo not drawn)
growth (SK-MEL-2 melanoma): -64.2% (active)
growth (EKVX NSCLC): -29.4% (active)
growth (UO-31 renal): -60.7% (active)
growth (ACHN renal): -91.9% (active)
growth (CAKI-1 renal): -47.7% (active)
growth (A498 renal): 82.6%
growth (CCRF-CEM leukemia): -40.6% (active)
growth (MOLT-4 leukemia): -42.6% (active)

C=CC[N+]1(CC)CCN=C1CCCCCCCCCCCCCCCCC (stereo not drawn)
growth (SK-MEL-2 melanoma): -74% (active)
growth (EKVX NSCLC): -75.7% (active)
growth (UO-31 renal): -65.5% (active)
growth (TK-10 renal): -94.2% (active)
growth (ACHN renal): -86.6% (active)
growth (A498 renal): -15.6% (active)
growth (CCRF-CEM leukemia): -59.4% (active)
growth (MOLT-4 leukemia): -60% (active)
